Tests used:
[1] = target: Protein kinase C eta type (Homo sapiens) (UniProt P24723); settings: at 1 µM
[2] = target: Protein kinase C eta type (Homo sapiens) (UniProt P24723); settings: at 10 µM
[3] = target: Protein kinase C theta type (Homo sapiens) (UniProt Q04759); settings: at 1 µM
[4] = target: Protein kinase C theta type (Homo sapiens) (UniProt Q04759); settings: at 10 µM
[5] = target: T1, Protein kinase C iota type (Homo sapiens) (UniProt P41743); settings: at 10 µM
T1 sequence (whole entry): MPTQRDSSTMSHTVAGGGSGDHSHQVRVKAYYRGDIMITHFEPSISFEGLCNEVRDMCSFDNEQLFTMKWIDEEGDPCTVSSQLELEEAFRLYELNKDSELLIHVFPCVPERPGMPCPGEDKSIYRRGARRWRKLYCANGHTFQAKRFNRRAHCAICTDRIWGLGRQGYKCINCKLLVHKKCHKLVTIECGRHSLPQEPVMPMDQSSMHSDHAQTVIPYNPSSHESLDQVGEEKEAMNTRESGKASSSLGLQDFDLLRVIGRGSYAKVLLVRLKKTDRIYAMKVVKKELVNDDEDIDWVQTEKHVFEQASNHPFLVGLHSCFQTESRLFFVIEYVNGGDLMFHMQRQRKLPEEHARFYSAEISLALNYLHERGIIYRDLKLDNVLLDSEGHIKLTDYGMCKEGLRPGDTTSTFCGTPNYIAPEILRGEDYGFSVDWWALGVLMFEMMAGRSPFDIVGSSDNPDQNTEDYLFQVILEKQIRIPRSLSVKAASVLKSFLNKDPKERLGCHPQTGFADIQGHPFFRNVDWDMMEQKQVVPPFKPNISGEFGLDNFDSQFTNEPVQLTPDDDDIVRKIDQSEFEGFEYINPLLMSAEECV

[6] = target: T2, Serine/threonine-protein kinase D1 (Homo sapiens) (UniProt Q15139); settings: at 1 µM
T2 sequence (whole entry): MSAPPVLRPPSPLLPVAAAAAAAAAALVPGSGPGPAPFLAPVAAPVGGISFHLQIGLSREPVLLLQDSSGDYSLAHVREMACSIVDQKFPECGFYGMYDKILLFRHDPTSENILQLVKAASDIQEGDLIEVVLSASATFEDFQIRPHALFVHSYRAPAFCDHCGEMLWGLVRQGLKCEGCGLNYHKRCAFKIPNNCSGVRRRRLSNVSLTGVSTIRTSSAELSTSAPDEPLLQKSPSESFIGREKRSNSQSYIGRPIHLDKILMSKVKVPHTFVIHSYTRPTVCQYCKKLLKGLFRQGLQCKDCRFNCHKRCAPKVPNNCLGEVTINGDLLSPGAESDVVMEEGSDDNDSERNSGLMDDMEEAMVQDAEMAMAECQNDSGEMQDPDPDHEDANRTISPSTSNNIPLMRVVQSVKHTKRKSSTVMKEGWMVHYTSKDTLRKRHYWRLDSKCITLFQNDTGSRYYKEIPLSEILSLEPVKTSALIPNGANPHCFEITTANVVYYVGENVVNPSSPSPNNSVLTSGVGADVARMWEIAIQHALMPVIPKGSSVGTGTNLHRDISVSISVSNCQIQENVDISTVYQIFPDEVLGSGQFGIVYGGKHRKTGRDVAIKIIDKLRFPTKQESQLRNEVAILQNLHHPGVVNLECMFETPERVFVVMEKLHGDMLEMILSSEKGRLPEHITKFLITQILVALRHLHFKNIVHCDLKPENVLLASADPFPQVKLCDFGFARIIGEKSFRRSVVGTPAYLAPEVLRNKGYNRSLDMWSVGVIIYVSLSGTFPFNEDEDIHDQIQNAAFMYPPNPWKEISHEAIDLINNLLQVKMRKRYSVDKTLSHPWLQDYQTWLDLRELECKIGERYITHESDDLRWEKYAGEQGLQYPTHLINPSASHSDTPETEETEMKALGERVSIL

[7] = target: T2, Serine/threonine-protein kinase D1 (Homo sapiens); settings: at 10 µM
[8] = target: T3, Serine/threonine-protein kinase D2 (Homo sapiens) (UniProt Q9BZL6); settings: at 1 µM
T3 sequence (whole entry): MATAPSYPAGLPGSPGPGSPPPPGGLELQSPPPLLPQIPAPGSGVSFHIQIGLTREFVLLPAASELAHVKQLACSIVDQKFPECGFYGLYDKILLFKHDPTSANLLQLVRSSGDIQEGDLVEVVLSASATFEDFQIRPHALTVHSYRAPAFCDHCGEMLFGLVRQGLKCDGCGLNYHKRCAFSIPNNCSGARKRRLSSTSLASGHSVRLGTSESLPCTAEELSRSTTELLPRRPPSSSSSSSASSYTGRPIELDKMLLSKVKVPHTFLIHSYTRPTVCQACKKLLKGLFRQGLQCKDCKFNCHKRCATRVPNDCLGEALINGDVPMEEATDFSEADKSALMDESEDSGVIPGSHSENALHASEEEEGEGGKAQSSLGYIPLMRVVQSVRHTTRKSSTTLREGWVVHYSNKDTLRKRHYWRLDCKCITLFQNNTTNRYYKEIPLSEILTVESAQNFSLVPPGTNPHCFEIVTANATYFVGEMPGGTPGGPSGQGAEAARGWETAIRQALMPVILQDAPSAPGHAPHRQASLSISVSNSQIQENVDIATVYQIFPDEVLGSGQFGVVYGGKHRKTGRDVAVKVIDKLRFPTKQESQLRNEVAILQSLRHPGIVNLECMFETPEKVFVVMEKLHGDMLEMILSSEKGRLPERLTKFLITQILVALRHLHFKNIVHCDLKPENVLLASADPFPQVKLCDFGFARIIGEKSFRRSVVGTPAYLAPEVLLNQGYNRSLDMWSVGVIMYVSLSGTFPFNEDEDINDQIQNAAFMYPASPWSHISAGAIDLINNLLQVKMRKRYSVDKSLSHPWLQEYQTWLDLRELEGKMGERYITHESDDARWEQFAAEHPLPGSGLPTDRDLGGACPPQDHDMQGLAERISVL

[9] = target: T3, Serine/threonine-protein kinase D2 (Homo sapiens); settings: at 10 µM
[10] = target: T1, Protein kinase C iota type (Homo sapiens); settings: at 1 µM

Protein kinase C theta type (Homo sapiens), sequence (Q04759 whole entry, looked up): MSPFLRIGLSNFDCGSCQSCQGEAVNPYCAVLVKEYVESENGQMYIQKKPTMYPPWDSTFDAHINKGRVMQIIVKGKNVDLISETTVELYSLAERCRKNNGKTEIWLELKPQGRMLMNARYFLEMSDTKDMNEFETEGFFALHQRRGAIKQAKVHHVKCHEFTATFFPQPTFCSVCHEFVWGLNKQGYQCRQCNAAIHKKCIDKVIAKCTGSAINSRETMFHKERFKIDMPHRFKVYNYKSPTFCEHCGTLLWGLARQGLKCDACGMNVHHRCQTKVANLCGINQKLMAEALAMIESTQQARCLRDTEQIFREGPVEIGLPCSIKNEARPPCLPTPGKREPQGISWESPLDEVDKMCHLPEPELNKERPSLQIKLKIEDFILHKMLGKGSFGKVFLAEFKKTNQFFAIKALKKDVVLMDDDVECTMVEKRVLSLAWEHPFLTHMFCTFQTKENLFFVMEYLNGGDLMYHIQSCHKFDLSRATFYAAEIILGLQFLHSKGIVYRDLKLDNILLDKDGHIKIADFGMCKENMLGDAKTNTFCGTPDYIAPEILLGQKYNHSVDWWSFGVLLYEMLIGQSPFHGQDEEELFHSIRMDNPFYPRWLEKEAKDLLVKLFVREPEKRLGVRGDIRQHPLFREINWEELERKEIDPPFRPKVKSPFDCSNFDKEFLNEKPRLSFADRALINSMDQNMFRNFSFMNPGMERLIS
Protein kinase C eta type (Homo sapiens), sequence (P24723 whole entry): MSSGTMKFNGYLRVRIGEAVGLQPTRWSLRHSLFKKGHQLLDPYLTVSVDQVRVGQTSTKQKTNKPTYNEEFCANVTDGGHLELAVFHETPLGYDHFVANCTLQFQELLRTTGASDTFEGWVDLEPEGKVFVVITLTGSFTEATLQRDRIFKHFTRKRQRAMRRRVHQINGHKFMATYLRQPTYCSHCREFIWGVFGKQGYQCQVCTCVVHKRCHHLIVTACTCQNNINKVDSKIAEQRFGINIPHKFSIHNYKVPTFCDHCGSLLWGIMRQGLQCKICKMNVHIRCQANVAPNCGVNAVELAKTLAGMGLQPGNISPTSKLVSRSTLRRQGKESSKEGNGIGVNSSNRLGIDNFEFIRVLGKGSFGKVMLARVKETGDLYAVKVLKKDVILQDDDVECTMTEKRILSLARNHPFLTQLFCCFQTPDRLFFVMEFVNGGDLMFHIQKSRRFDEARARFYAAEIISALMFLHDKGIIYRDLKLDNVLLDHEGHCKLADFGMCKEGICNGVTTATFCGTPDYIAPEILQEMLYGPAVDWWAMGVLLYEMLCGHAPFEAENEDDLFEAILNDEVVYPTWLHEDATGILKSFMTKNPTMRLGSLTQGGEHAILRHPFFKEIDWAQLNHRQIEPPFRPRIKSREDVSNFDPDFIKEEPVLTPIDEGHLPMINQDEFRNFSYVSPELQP

With `CC(C)[C@H](CO)Nc1nc(Nc2cc(N)cc(Cl)c2)c2ncn(C(C)C)c2n1` the residual activity [1] was 97%, the residual activity [2] was 99% and the residual activity [3] was 77%. It also gave a residual activity [4] of 23%, a residual activity [5] of 89% and a residual activity [6] of 99%. The residual activity [7] was 81%, the residual activity [8] was 96% and the residual activity [9] was 99%.

Work on `O=c1cc(N2CCOCC2)oc2c1ccc1ccccc12` yielded a residual activity [1] of 94%, a residual activity [2] of 79% and a residual activity [3] of 94%. For the same molecule, the residual activity [4] was 105%, the residual activity [10] was 85% (inactive) and the residual activity [5] was 97%. The residual activity [6] was 77%, the residual activity [7] was 79% and the residual activity [8] was 100%. It also gave a residual activity [9] of 94%.

`CSc1nc(-c2ccc(F)cc2)c(-c2ccnc(NC(C)c3ccccc3)c2)[nH]1` (stereo not given) showed a residual activity [1] of 87%, a residual activity [2] of 73% and a residual activity [3] of 101%. The residual activity [4] was 72%, the residual activity [5] was 99% and the residual activity [6] was 97%. It also gave a residual activity [7] of 44% and a residual activity [9] of 94%.

`Cn1c2ccccc2c2c3c(c4c5ccccc5n(CCC#N)c4c21)CNC3=O` gave a residual activity [1] of 72%, a residual activity [2] of 60% and a residual activity [6] of 5%. For the same molecule, the residual activity [7] was 12%.

`O=C(O)/C=C/c1cc(Br)c(Br)c(Br)c1Br` was tested, and the residual activity [1] was 100%, the residual activity [2] was 79% and the residual activity [3] was 100%. For the same molecule, the residual activity [4] was 90%, the residual activity [10] was 96% (inactive) and the residual activity [5] was 100%. For the same molecule, the residual activity [6] was 109%, the residual activity [7] was 64% and the residual activity [8] was 102%. The residual activity [9] was 97%.

Molecule `O=C1Cc2c([nH]c3ccc(Br)cc23)-c2ccccc2N1` has a residual activity [1] of 72%, a residual activity [2] of 94% and a residual activity [3] of 49%. The residual activity [4] was 31%, the residual activity [6] was 99% and the residual activity [7] was 80%.

For `CC(C)(C)n1nc(Cc2cccc3ccccc23)c2c(N)ncnc21`, the residual activity [1] was 77%, the residual activity [2] was 86% and the residual activity [3] was 98%. For the same molecule, the residual activity [4] was 92%, the residual activity [10] was 115% (inactive) and the residual activity [5] was 82%. The residual activity [6] was 22%, the residual activity [8] was 80% and the residual activity [9] was 24%.

`Nc1ncnc2c1cnn2-c1ccccc1` was tested, and the residual activity [1] was 102%, the residual activity [2] was 76% and the residual activity [10] was 102% (inactive). The residual activity [5] was 98% and the residual activity [6] was 92%.

`COc1cc2ncnc(Nc3cccc(Cl)c3)c2cc1OC` gave a residual activity [1] of 110%, a residual activity [2] of 108% and a residual activity [3] of 105%. It also gave a residual activity [4] of 101%, a residual activity [6] of 110% and a residual activity [7] of 73%.

`O=C1C(Cl)=C(N2C(=O)CCC2=O)C(=O)c2ccccc21` was tested, and the residual activity [1] was 68%, the residual activity [2] was 24% and the residual activity [3] was 92%. For the same molecule, the residual activity [4] was 85%, the residual activity [10] was 118% (inactive) and the residual activity [5] was 55%. The residual activity [6] was 72%, the residual activity [7] was 76% and the residual activity [8] was 99%. For the same molecule, the residual activity [9] was 100%.

`CCCC(=O)Oc1ccc2[nH]c(C(=O)c3cc4ccccc4[nH]3)cc2c1` was tested, and the residual activity [1] was 102%, the residual activity [2] was 81% and the residual activity [3] was 92%. The residual activity [4] was 75%, the residual activity [10] was 99% (inactive) and the residual activity [6] was 101%. For the same molecule, the residual activity [7] was 103% and the residual activity [8] was 99%.

With `Nc1ncnc2c1c(-c1ccc(Oc3ccccc3)cc1)cn2C1CCCC1` the residual activity [1] was 95%, the residual activity [2] was 67% and the residual activity [3] was 94%. The residual activity [4] was 109%, the residual activity [10] was 87% (inactive) and the residual activity [5] was 76%. For the same molecule, the residual activity [8] was 93% and the residual activity [9] was 95%.

`Cn1sc(=O)n(Cc2ccccc2)c1=O` was tested, and the residual activity [1] was 79%, the residual activity [2] was 17% and the residual activity [3] was 89%. The residual activity [4] was 85%, the residual activity [10] was 87% (inactive) and the residual activity [5] was 19%. It also gave a residual activity [6] of 90%, a residual activity [7] of 64% and a residual activity [8] of 99%. For the same molecule, the residual activity [9] was 93%.

`O=S(=O)(c1cccc2cnccc12)N1CCCNCC1` was tested, and the residual activity [1] was 80%, the residual activity [2] was 26% and the residual activity [4] was 67%. The residual activity [6] was 84%, the residual activity [7] was 20% and the residual activity [8] was 100%.

For `O=C1Nc2ccc(Cl)cc2/C1=C/c1cc(Cl)c(O)c(Cl)c1`, the residual activity [1] was 95%, the residual activity [2] was 79% and the residual activity [3] was 99%. For the same molecule, the residual activity [4] was 76%, the residual activity [10] was 85% (inactive) and the residual activity [5] was 83%. For the same molecule, the residual activity [8] was 98% and the residual activity [9] was 56%.

Work on `O=C1NC(=O)C(c2cn(CCCn3ccnc3)c3ccccc23)=C1Nc1ccccc1` yielded a residual activity [1] of 15%, a residual activity [2] of 2% and a residual activity [3] of 3%. It also gave a residual activity [4] of 2%.

Molecule `NC(=O)Nc1sc(-c2ccc(F)cc2)cc1C(N)=O` has a residual activity [1] of 74%, a residual activity [2] of 60% and a residual activity [3] of 83%. The residual activity [4] was 50%, the residual activity [10] was 109% (inactive) and the residual activity [5] was 107%. The residual activity [6] was 58%, the residual activity [7] was 29% and the residual activity [8] was 100%. It also gave a residual activity [9] of 64%.

`O=c1cc(N2CCNCC2)oc2c(-c3ccccc3)cccc12` gave a residual activity [1] of 99%, a residual activity [2] of 82% and a residual activity [3] of 102%. The residual activity [4] was 94%, the residual activity [10] was 93% (inactive) and the residual activity [5] was 71%. The residual activity [6] was 96%, the residual activity [7] was 90% and the residual activity [8] was 102%.

`COc1cc2nccc(Oc3ccc(NC(=O)Nc4cc(C)on4)c(Cl)c3)c2cc1OC` showed a residual activity [1] of 96%, a residual activity [2] of 79% and a residual activity [3] of 100%. The residual activity [4] was 98%.

Work on `O=C1NC(=O)C(c2c[nH]c3ccccc23)=C1c1c[nH]c2ccccc12` yielded a residual activity [1] of 68%, a residual activity [2] of 17% and a residual activity [3] of 5%. For the same molecule, the residual activity [4] was 2%, the residual activity [10] was 116% (inactive) and the residual activity [5] was 79%. It also gave a residual activity [7] of 71%.

Molecule `O=S(=O)(NCCNC/C=C/c1ccc(Br)cc1)c1cccc2cnccc12` has a residual activity [1] of 66%, a residual activity [2] of 15% and a residual activity [3] of 61%. The residual activity [4] was 17% and the residual activity [7] was 20%.

Work on `CCCCc1c(-c2ccc(O)cc2)[nH]c2nccnc12` yielded a residual activity [1] of 96%, a residual activity [2] of 77% and a residual activity [5] of 83%. The residual activity [6] was 83% and the residual activity [7] was 59%.

Work on `CC(C)c1nn(-c2c(Cl)cccc2Cl)c2nc(Cc3ccc(OCCO)cc3)[nH]c(=O)c12` yielded a residual activity [1] of 92%, a residual activity [2] of 91% and a residual activity [3] of 90%. For the same molecule, the residual activity [4] was 80%, the residual activity [10] was 99% (inactive) and the residual activity [5] was 102%. It also gave a residual activity [7] of 95%, a residual activity [8] of 95% and a residual activity [9] of 91%.

Reference: ChEMBL document CHEMBL2218924, “A broad activity screen in support of a chemogenomic map for kinase signalling research and drug discovery” (Biochem J, 2013)
